Experimental data taken from PubChem BioAssay (NCI).
This is part of a sample that, as a whole, favours compounds with a hit. Of some 79,000 tested, about 15% had one in any assay. The source made the active and inactive calls. Cut-off read from the data, not from the text of the source: active = growth inhibition above about 70%; inactive = the rest.

Columns and labels:
[1] = NCI Yeast Anticancer Drug Screen. Data for the rad52 strain (AID 147);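 note: 0% = growth of vehicle-treated control cultures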; details: S. cerevisiae rad52 mutant growth inhibition, hits give high values
Procedure, shortened: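 Genetically altered yeast (DNA damage repair defect) treated with compound; inhibition calculated relative to vehicle.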

[2] = NCI Yeast Anticancer Drug Screen. Data for the wt1 strain (AID 149);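 note: 0% = growth of vehicle-treated wt1 cultures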; details: S. cerevisiae wt1 strain (SPY 50644) growth inhibition, hits give high values
Procedure, shortened: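 Vehicle-normalised growth inhibition; strain wt1; compound exposure.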

[3] = NCI Yeast Anticancer Drug Screen. Data for the rad50EPP+ strain (AID 151);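 note: 0% = growth of vehicle-treated control cultures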; details: S. cerevisiae rad50 mutant strain, hits give high values
Procedure, shortened: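 Strain rad50EPP+; compound exposure; % growth inhibition vs vehicle.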

[4] = NCI Yeast Anticancer Drug Screen. Data for the mgt1 strain (AID 153); details: S. cerevisiae mgt1 mutant growth inhibition, hits give high values
Procedure, shortened: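 Read-out: yeast growth inhibition vs vehicle control. Strain mgt1, drawn from a panel altered in DNA damage repair or cell cycle control.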

[5] = NCI Yeast Anticancer Drug Screen. Data for the rad50 strain (AID 155);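 note: 0% = growth of vehicle-only cultures of the same strain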; details: S. cerevisiae rad50 strain growth inhibition, hits give high values
Procedure, shortened: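 A DNA repair-deficient yeast mutant serves as the test organism; compound-induced growth inhibition is calculated against vehicle-treated cells.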

[6] = NCI Yeast Anticancer Drug Screen. Data for the mec2-1 strain (AID 157); details: S. cerevisiae mec2-1 strain, hits give high values
Procedure, shortened: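 Cells of the genetically defined mec2-1 yeast strain are incubated with test compound. Inhibition of growth is calculated against vehicle-treated controls.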

[7] = NCI Yeast Anticancer Drug Screen. Data for the rad14 strain (AID 159);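 note: 0% = growth of vehicle-treated control cultures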; details: S. cerevisiae rad14 strain growth inhibition, hits give high values
Procedure, shortened: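 Vehicle-treated cultures served as the baseline for growth inhibition of a DNA repair-mutant yeast strain exposed to each compound.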

[8] = NCI Yeast Anticancer Drug Screen. Data for the sgs1 mgt1 strain (AID 161);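 note: 0% = growth of cultures given vehicle only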; details: S. cerevisiae sgs1 mgt1 strain, hits give high values
Procedure, shortened: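 Genetically altered yeast, compound exposure, growth inhibition relative to vehicle.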

[9] = NCI Yeast Anticancer Drug Screen. Data for the CLN2oe strain (AID 163);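 note: 0% = growth of vehicle-only control cultures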; details: S. cerevisiae CLN2oe strain, hits give high values
Procedure, shortened: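 Strain altered in cell-cycle control, incubated with compound; growth compared to solvent-treated controls.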

[10] = NCI Yeast Anticancer Drug Screen. Data for the cln2 rad14 strain (AID 165);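 note: 0% = growth equal to vehicle treated cultures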; details: S. cerevisiae cln2 rad14 strain, hits give high values
Procedure, shortened: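 The screen exposed genetically defined yeast (cln2 rad14) to test compounds and scored growth inhibition relative to vehicle-treated controls.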

[11] = NCI Yeast Anticancer Drug Screen. Data for the bub3 strain (AID 167); details: S. cerevisiae bub3 mutant strain, hits give high values
Procedure, shortened: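 Inhibition values come from growth of compound-treated mutant yeast normalised to vehicle-treated controls.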

[12] = NCI Yeast Anticancer Drug Screen. Data for the wt2 strain (AID 169);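 note: 0% = growth of vehicle-treated yeast cultures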; details: S. cerevisiae wt2 strain growth inhibition, hits give high values
Procedure, shortened: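 Steps: yeast strain treated with compound; growth recorded; inhibition calculated relative to cultures given vehicle alone.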

[13] = NCI Yeast Anticancer Drug Screen. Data for the mlh1 strain (AID 171);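 note: 0% = growth of vehicle-treated control cultures of the same strain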; details: S. cerevisiae mlh1 strain growth inhibition, hits give high values
Procedure, shortened: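 Yeast screen: mutant strain plus compound, growth scored against vehicle control wells.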

[14] = NCI Yeast Anticancer Drug Screen. Data for the sgs1 strain (AID 173);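 note: 0% = growth of vehicle-only control cultures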; details: S. cerevisiae sgs1 mutant, hits give high values
Procedure, shortened: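 Inhibition of yeast growth served as the measure. The mutant strain was treated with each compound, and growth was normalised to cultures receiving vehicle alone.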

[15] = NCI Yeast Anticancer Drug Screen. Data for the mlh1 rad18 strain (AID 175); details: S. cerevisiae mlh1 rad18 strain growth inhibition, hits give high values
Procedure, shortened: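 Compound-treated yeast growth, normalised to vehicle controls. Strain bears defined DNA repair mutations.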

[16] = NCI Yeast Anticancer Drug Screen. Data for the rad18 strain (AID 177); details: S. cerevisiae rad18 mutant growth inhibition, hits give high values
Procedure, shortened: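 Inhibition values reflect reduced yeast growth compared with vehicle-treated controls, using a strain engineered with a DNA damage repair defect.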

[17] = at 5.0 µM (retest, dose inferred, filed as 0.5)
[18] = at 50.0 µM (retest, dose inferred, filed as 5.0)

Measured: growth inhibition

CC1CN(/N=C\c2ccc([N+](=O)[O-])o2)C(=O)O1 (stereo unspecified)
inactive: [1]; at 1.2 µM 1% | [1]; at 3.7 µM 3% | [1]; at 11.0 µM 9% | [1]; at 33.0 µM 19% | [1]; at 100.0 µM 59% | [2]; at 1.2 µM -2% | [2]; at 3.7 µM -2% | [2]; at 11.0 µM -2% | [2]; at 33.0 µM 1% | [2]; at 100.0 µM 10% | [3]; at 1.2 µM 0% | [3]; at 3.7 µM -1% | [3]; at 11.0 µM 4% | [3]; at 33.0 µM 15% | [3]; at 100.0 µM 48% | [4]; at 1.2 µM -1% | [4]; at 3.7 µM -1% | [4]; at 11.0 µM -1% | [4]; at 33.0 µM -1% | [4]; at 100.0 µM 9% | [5]; at 1.2 µM 9% | [5]; at 3.7 µM 46% | [5]; [17] 8% | [5]; at 11.0 µM 32% | [5]; at 33.0 µM 24% | [5]; [18] 53% | [6]; at 1.2 µM 2% | [6]; at 3.7 µM 4% | [6]; [17] -25% | [6]; at 11.0 µM 6% | [6]; at 33.0 µM 12% | [6]; [18] 46% | [6]; at 50.0 µM 20.6% | [6]; at 100.0 µM 45% | [7]; at 1.2 µM 0% | [7]; at 3.7 µM -3% | [7]; at 11.0 µM -2% | [7]; at 33.0 µM 10% | [7]; at 100.0 µM 47% | [8]; [17] 27% | [9]; at 1.2 µM -7% | [9]; at 3.7 µM -6% | [9]; at 11.0 µM -3% | [9]; at 33.0 µM -7% | [9]; at 100.0 µM -6% | [10]; [17] -3% | [10]; [18] 45% | [10]; at 50.0 µM 18.9% | [11]; at 1.2 µM -1% | [11]; at 3.7 µM 3% | [11]; [17] -8% | [11]; at 11.0 µM 0% | [11]; at 33.0 µM 2% | [11]; [18] 14% | [11]; at 50.0 µM 14.1% | [11]; at 100.0 µM 9% | [12]; at 1.2 µM -3% | [12]; at 3.7 µM 6% | [12]; at 11.0 µM -3% | [12]; at 33.0 µM -1% | [12]; at 100.0 µM 18% | [13]; at 1.2 µM 0% | [13]; at 3.7 µM -2% | [13]; at 11.0 µM -1% | [13]; at 33.0 µM 3% | [13]; at 100.0 µM 16% | [14]; at 1.2 µM 7% | [14]; at 3.7 µM 11% | [14]; at 11.0 µM 27% | [14]; at 33.0 µM 56% | [15]; [17] 18%
active: [5]; at 50.0 µM 75.7% | [5]; at 100.0 µM 72% | [8]; [18] 83% | [8]; at 50.0 µM 86.1% | [14]; at 100.0 µM 87% | [15]; [18] 71% | [15]; at 50.0 µM 85.8% | [16]; at 1.2 µM 78% | [16]; at 3.7 µM 85% | [16]; at 11.0 µM 88% | [16]; at 33.0 µM 93% | [16]; at 100.0 µM 97%

O=NC1c2cccc3cccc(c23)C1N=O (stereo unspecified)
active: [1]; at 11.0 µM 75% | [1]; at 33.0 µM 90% | [1]; at 100.0 µM 94% | [3]; at 11.0 µM 81% | [3]; at 33.0 µM 92% | [3]; at 100.0 µM 93% | [4]; at 33.0 µM 86% | [4]; at 100.0 µM 94% | [5]; at 11.0 µM 84% | [5]; at 33.0 µM 93% | [5]; [18] 96% | [5]; at 50.0 µM 97% | [5]; at 100.0 µM 94% | [6]; [18] 94% | [6]; at 50.0 µM 94.3% | [7]; at 33.0 µM 92% | [7]; at 100.0 µM 97% | [8]; [18] 97% | [8]; at 50.0 µM 97.3% | [10]; [18] 92% | [10]; at 50.0 µM 80.5% | [11]; [18] 95% | [11]; at 50.0 µM 89% | [12]; at 33.0 µM 77% | [12]; at 100.0 µM 94% | [13]; at 33.0 µM 88% | [13]; at 100.0 µM 94% | [14]; at 33.0 µM 89% | [14]; at 100.0 µM 95% | [15]; [18] 98% | [15]; at 50.0 µM 97.3% | [16]; at 3.7 µM 70% | [16]; at 11.0 µM 94% | [16]; at 33.0 µM 95% | [16]; at 100.0 µM 95%
inactive: [1]; at 1.2 µM 14% | [1]; at 3.7 µM 33% | [2]; at 1.2 µM 3% | [2]; at 3.7 µM 3% | [2]; at 11.0 µM 20% | [2]; at 33.0 µM 38% | [2]; at 100.0 µM 69% | [3]; at 1.2 µM 11% | [3]; at 3.7 µM 41% | [4]; at 1.2 µM 4% | [4]; at 3.7 µM 12% | [4]; at 11.0 µM 47% | [5]; at 1.2 µM 19% | [5]; at 3.7 µM 49% | [5]; [17] 17% | [6]; at 1.2 µM -2% | [6]; at 3.7 µM 0% | [6]; [17] 13% | [6]; at 11.0 µM -1% | [6]; at 33.0 µM 31% | [6]; at 100.0 µM 45% | [7]; at 1.2 µM 4% | [7]; at 3.7 µM 25% | [7]; at 11.0 µM 40% | [8]; [17] 30% | [9]; at 1.2 µM 4% | [9]; at 3.7 µM 8% | [9]; at 11.0 µM 24% | [9]; at 33.0 µM 43% | [9]; at 100.0 µM 54% | [10]; [17] 6% | [11]; at 1.2 µM -10% | [11]; at 3.7 µM -20% | [11]; [17] -3% | [11]; at 11.0 µM 16% | [11]; at 33.0 µM 27% | [11]; at 100.0 µM 44% | [12]; at 1.2 µM 2% | [12]; at 3.7 µM 9% | [12]; at 11.0 µM 36% | [13]; at 1.2 µM 2% | [13]; at 3.7 µM 13% | [13]; at 11.0 µM 40% | [14]; at 1.2 µM 7% | [14]; at 3.7 µM 23% | [14]; at 11.0 µM 58% | [15]; [17] 48% | [16]; at 1.2 µM 22%

C/C1=C/C2OC(=O)C3(C)C2C(CC2(C)OC1=CC2=O)OC3(O)C(C)C (stereo unspecified)
active: [3]; at 33.0 µM 72% | [3]; at 100.0 µM 91% | [4]; at 100.0 µM 93%
inactive: [1]; at 1.2 µM -27% | [1]; at 3.7 µM -33% | [1]; at 11.0 µM -32% | [1]; at 33.0 µM -60% | [1]; at 100.0 µM -39% | [2]; at 1.2 µM -23% | [2]; at 3.7 µM -29% | [2]; at 11.0 µM -42% | [2]; at 33.0 µM -16% | [2]; at 100.0 µM -33% | [3]; at 1.2 µM -9% | [3]; at 3.7 µM -1% | [3]; at 11.0 µM 32% | [4]; at 1.2 µM -21% | [4]; at 3.7 µM -18% | [4]; at 11.0 µM 8% | [4]; at 33.0 µM 68% | [5]; at 1.2 µM -25% | [5]; at 3.7 µM -29% | [5]; [17] 16% | [5]; at 11.0 µM -38% | [5]; at 33.0 µM -57% | [5]; [18] 21% | [5]; at 50.0 µM 6.75% | [5]; at 100.0 µM -47% | [6]; at 1.2 µM -16% | [6]; at 3.7 µM -27%
